p97 ATPase inh: inhibitors of human p97 ATPase | 0.42% of 220,000 active | AID 1481 | recombinant p97 ATPase, Kinase-Glo ATP luminescence, 3 h | P55072 | inhibition, % at 8 µM; in the data active means inhibition above about 15%;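 further: 0% = DMSO vehicle and 100% = wells lacking enzyme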
Target sequence (P55072 whole entry, looked up): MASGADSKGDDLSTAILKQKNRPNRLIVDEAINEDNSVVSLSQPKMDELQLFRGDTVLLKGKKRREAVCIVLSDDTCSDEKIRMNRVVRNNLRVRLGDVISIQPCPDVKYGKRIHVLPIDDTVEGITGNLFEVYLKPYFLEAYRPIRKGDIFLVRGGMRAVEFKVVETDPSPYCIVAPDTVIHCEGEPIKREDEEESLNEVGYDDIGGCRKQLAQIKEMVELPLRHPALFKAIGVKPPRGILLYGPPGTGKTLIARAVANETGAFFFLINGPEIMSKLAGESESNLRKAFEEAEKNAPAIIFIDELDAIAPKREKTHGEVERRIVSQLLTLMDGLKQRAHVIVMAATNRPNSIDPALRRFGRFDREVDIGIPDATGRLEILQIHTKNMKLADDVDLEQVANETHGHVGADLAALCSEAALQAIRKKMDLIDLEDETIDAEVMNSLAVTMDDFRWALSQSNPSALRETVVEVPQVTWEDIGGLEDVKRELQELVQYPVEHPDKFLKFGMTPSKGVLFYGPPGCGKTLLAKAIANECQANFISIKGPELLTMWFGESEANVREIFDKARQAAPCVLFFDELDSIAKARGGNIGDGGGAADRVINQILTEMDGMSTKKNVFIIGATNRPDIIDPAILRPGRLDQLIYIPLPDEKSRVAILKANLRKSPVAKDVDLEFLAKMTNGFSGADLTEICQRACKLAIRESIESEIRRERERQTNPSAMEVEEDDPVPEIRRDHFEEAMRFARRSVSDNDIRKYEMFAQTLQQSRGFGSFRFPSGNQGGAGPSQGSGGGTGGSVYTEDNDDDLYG
S1P3 antag-1: antagonists of human S1P3 receptor | CHO S1P3 NFAT-BLA reporter, FRET fluorescence, antagonist mode | 0.27% of 170,000 active | inhibition, % at 4.98 µM | Q99500 | AID 485;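 active means inhibition above the plate cutoff, the mean inhibition of test wells on that plate plus 3 SD, cut at about 28% in these data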;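 further: cells challenged with S1P at its EC80 of 0.8 µM; blue over green emission ratio from cleaved BLA substrate after 4 h stimulation; 0% = S1P-stimulated wells and 100% = unstimulated DMSO-only wells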
S1P4 antagonist: blocks the human S1P4 receptor. S1P4-expressing cells, antagonist mode, reporter read-out. inhibition, % at 4.98 µM. 0.26% of 220,000 active. AID 1510; in the data active means inhibition above about 29%;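 further: 0% = wells stimulated with agonist and 100% = vehicle wells without agonist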
SUMO HTRF inh: inhibitors of human SUMOylation (UBC9). P63279. HTRF SUMOylation assay, SAE1/SAE2 + UBC9, in vitro. inhibition, % at 35 µM. 0.36% of 290,000 active. AID 2006; in the data active means inhibition above about 50%, passing the limit was not always enough
S1P4 agonist: human S1P4 receptor agonism | activation, % at 4.98 µM | 0.35% of 220,000 active | S1P4-expressing cell line, agonist reporter assay | O95977; in the data active means activation above about 11%;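 further: 0% = DMSO vehicle and 100% = reference agonist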
Redox H2O2 prof: compounds producing H2O2 with reducing agent – biochemical, NIH compound library profiling, artefact control for MLSCN library redox annotation, primary screen. 0.03% of 200,000 active. AID 878. DTT-dependent redox cycling H2O2, phenol red/HRP absorbance; 100% = 100 µM peroxide control, 0% = buffer. activation, % at 10 µM;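 active means activation of at least 50% relative to the plate's high and low controls in the primary single-dose screen; inactive means activation below 50%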;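 further: compound incubated with DTT at 0.8 mM final as the reducing agent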
S1P3 antag-2: human S1P3 receptor antagonism, confirmation; shares compounds with S1P3 antag-1; CHO S1P3 NFAT-BLA reporter, FRET, antagonist mode; inhibition, % at 4.98 µM; 30% of 240 active; AID 1429;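 active means inhibition above the hit threshold that was computed for the earlier primary screen, cut at about 30% in these data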;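 further: 0% = S1P-stimulated wells and 100% = unstimulated DMSO-only wells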
Redox H2O2 DR: generates H2O2 by DTT-dependent redox cycling, confirmed in dose response; shares compounds with Redox H2O2 prof; phenol red-HRP absorbance; EC50, µM; 40% of 60 active; AID 1234;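 active means EC50 under a set limit for hydrogen peroxide production with the reducing agent DTT present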
p97 inh conf: confirmation of human p97 ATPase inhibitors; shares compounds with p97 ATPase inh; recombinant p97 ATPase, Kinase-Glo ATP luminescence; inhibition, % at 8 µM; 44% of 760 active; AID 1517;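 active means percent inhibition of p97 ATPase above a set limit, the primary screen's mean plus 3 SD, cut at about 15% in these data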;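 further: 0% = DMSO wells and 100% = wells lacking p97 protein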
S1P4 antag cf: human S1P4 antagonism, confirmation | shares compounds with S1P4 antagonist | 71% of 520 active | AID 1524 | inhibition, % at 4.98 µM | S1P4-expressing cell line, antagonist mode, reporter read-out; in the data active means inhibition above about 30%
S1P1 antagonist: blocks human S1P1, counter-screen for S1P4 antagonists; 37% of 520 active; inhibition, % at 4.98 µM; shares compounds with S1P4 antagonist; cell-based S1P1 antagonist counterscreen, inhibition; in the data active means inhibition above about 40%;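 further: receptor stimulated with S1P near its EC80; 0% = agonist stimulated wells and 100% = vehicle only wells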
* hit, by the source's call; nt = no result shown. Sampled rows, rich in hits. Any-hit rate of the full collection: about 1.1%.

SMILES	p97 ATPase inh	S1P3 antag-1	S1P4 antagonist	SUMO HTRF inh	S1P4 agonist	Redox H2O2 prof	Redox H2O2 DR	others
Cc1oc2c(c1C(=O)c1ccc(Cl)cc1)C(=O)C(=O)c1ccccc1-2	3.2	nt	0.4	71.0*	2.3	344.2*	6.44*
CCC(=O)Nc1nnc(/C=C/c2ccc(OC)cc2)s1	-4.4	-10.9	9.4	30.9	0.0	nt	nt
Cc1cc(/C=N/n2cnnc2)c(C)n1-c1ccc(OCc2ccc(Cl)cc2Cl)cc1	-4.0	nt	-22.1	4.9	-0.2	2.5	nt
CC1CCN(C(=O)C2CCN(C(=O)c3cc4sccc4n3Cc3ccc(F)cc3)CC2)CC1	-5.5	7.4	-11.3	5.0	1.1	-0.1	nt
COCCNC(=O)CN1C(=O)/C(=C/c2ccccc2)Oc2ccc(C(C)(C)C)cc21	nt	nt	nt	6.1	nt	nt	nt
CC(=O)N(/N=C1\Sc2ccccc2C1=O)c1cccc(C)c1	15.0*	nt	-0.9	9.8	-0.1	296.2*	26*	p97 inh conf=24.2*
Cc1cc(C)c2nc(SCC(=O)NC(=O)c3cccn3C)cc(C)c2c1	3.1	-14.7	-1.9	-9.0	-2.0	-1.2	nt
CCOC(=O)c1c2c(n(C)c1C)C(=O)C(=O)c1ccc(Br)cc1-2	7.0	nt	-4.0	nt	0.5	322.3*	0.04*
CC(=O)c1ccc2c(c1)C1C=CCC1C(c1ccncc1)N2 (configuration not stated)	5.6	nt	1.3	14.6	1.4	-7.5	nt
CCOC(=O)N=Nc1c(O)n(CC(=O)OC)c2ccccc12	-6.2	-11.5	-4.4	18.8	-0.6	0.3	nt
O=[N+]([O-])c1c(NCc2ccco2)ccc2nonc12	18.1*	106.5*	-0.3	45.7	-0.5	nt	nt	S1P3 antag-2=-15.6;p97 inh conf=9.1
CCOc1ccc2c(=O)c(Oc3ccccc3)c(C)oc2c1	0.8	nt	-2.8	20.9	-0.4	57.0*	>50
O=C(COC(=O)c1ccc([N+](=O)[O-])s1)NCc1ccccc1	-0.4	-8.8	-18.6	10.9	0.8	113.0*	39.2*
CSc1ccc(/C=C(/NC(=O)c2ccccc2)C(=O)NCCN2CCOCC2)cc1	nt	nt	nt	8.9	nt	nt	nt
Cc1cc(C)c(S(=O)(=O)/N=C2/C=C(Sc3ncn[nH]3)C(=O)c3ccccc32)cc1C	13.3	-10.7	-0.1	90.4*	1.5	142.9*	23.3*
c1ccc(-c2csc3ncnc(NCCCN4CCOCC4)c23)cc1	0.2	nt	-21.9	-12.1	1.0	0.8	nt
CN(C)S(=O)(=O)c1cccc(NC(=O)Cn2cc(C(F)(F)F)cc(Cl)c2=O)c1	4.6	-4.0	18.2	14.9	1.0	-0.4	nt
CNC1=C(N(C(C)=O)c2ccc(Br)cc2)C(=O)c2ccccc2C1=O	0.8	-4.0	2.9	81.7*	2.2	107.6*	>50
CC(C)CN(C(=O)COC(=O)c1ccc([N+](=O)[O-])o1)C1CCS(=O)(=O)C1 (configuration not stated)	-3.1	-15.6	-0.4	-2.4	-2.0	121.7*	>50
COc1ccc(CN2C(=O)c3cccnc3C2O)cc1 (configuration not stated)	0.7	nt	4.7	24.7	-1.2	67.8*	>50
Cc1ccc(C(=O)c2c(C)oc3c2C(=O)C(=O)c2ccccc2-3)cc1	21.6*	nt	8.2	91.5*	0.4	457.8*	>50	p97 inh conf=19.5*
CCOC(=O)N1CCN(C(=O)/C(=C\c2ccc(SC)cc2)NC(=O)c2ccccc2)CC1	1.2	-7.2	-12.3	19.3	1.9	nt	nt
COc1ccc(CCNC(=O)Cn2nnc(C(=O)Nc3cc(C)ccc3C)c2N)cc1OC	nt	nt	nt	7.3	nt	nt	nt

Screening data: PubChem, several laboratories
